Records with an inconclusive call do not appear. Active and inactive are the calls of the source. Unless noted, calls follow the shape of the dose curve; as a rule, active = well fitted curve in the direction sought with a large enough effect in the repeat runs; inconclusive = weak or mixed curves; inactive = no such curve, though single readings can be large; an effect the other way counts as inactive or inconclusive.
Legend:
[1] = target: Androgen receptor (Homo sapiens) (UniProt P10275); test: qHTS assay to identify small molecule agonists of the androgen receptor (AR) signaling pathway in the presence of an antagonist (AID 1259381; calls by dose curve; also: nearly all actives have a fitted effect of over 15% in size; also: potency is read from the fitted curve at half-maximal effect)
Chain of Androgen receptor (Homo sapiens) (P10275 whole entry, looked up): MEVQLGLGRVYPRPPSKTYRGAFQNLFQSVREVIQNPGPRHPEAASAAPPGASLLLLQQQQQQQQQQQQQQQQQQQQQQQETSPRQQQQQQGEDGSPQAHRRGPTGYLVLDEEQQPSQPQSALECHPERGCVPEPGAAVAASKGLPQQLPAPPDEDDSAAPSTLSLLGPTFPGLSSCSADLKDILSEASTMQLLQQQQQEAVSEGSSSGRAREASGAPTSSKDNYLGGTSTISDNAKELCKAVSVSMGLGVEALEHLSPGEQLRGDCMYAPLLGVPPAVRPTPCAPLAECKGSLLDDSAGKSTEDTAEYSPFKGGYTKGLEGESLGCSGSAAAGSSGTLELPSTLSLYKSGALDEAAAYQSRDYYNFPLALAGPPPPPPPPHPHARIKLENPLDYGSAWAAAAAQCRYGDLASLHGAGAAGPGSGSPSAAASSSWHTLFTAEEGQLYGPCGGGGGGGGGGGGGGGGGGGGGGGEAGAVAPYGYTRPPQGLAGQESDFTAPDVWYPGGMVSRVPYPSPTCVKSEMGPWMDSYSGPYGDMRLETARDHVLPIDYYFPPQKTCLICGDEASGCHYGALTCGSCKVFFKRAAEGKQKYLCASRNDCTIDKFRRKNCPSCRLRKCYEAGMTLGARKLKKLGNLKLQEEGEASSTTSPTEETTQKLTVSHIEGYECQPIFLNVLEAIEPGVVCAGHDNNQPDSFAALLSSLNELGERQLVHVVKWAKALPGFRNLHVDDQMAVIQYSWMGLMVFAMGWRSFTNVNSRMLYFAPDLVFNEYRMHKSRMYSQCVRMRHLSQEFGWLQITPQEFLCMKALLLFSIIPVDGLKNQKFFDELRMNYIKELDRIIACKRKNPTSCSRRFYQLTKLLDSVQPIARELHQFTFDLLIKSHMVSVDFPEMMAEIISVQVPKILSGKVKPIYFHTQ
Outline: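 Using human MDA-kb2 cells with an MMTV promoter–luciferase construct (AR and GR response elements), agonist activity is scored under 3.0uM nilutamide (final) co-treatment; 16hr incubation, 37C, luminescence readout via ONE-Glo.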

[2] = qHTS assay to identify small molecule antagonists of the estrogen receptor beta (ER-beta) signaling pathway - cell viability counter screen (AID 1259382); also: series mostly up to about 92 µM; nearly all actives have a fitted effect of over 55% in size
Outline: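 Agonist-stimulated (1nM E2) ER-beta-UAS-bla HEK293T cells are incubated with library compounds for 16 hr at 37C. Cell viability is then assessed in the reporter-assay wells by adding CellTiter-Glo and reading luminescence after 30 min.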

[3] = target: Estrogen receptor (Homo sapiens) (UniProt P03372); test: qHTS assay to identify small molecule agonists of the estrogen receptor alpha (ER-alpha) signaling pathway in the presence of an antagonist (AID 1259383; calls by dose curve; also: top concentration of the series differs between compounds; nearly all actives have a fitted effect of over 15% in size)
Chain of Estrogen receptor (Homo sapiens) (P03372 whole entry, looked up): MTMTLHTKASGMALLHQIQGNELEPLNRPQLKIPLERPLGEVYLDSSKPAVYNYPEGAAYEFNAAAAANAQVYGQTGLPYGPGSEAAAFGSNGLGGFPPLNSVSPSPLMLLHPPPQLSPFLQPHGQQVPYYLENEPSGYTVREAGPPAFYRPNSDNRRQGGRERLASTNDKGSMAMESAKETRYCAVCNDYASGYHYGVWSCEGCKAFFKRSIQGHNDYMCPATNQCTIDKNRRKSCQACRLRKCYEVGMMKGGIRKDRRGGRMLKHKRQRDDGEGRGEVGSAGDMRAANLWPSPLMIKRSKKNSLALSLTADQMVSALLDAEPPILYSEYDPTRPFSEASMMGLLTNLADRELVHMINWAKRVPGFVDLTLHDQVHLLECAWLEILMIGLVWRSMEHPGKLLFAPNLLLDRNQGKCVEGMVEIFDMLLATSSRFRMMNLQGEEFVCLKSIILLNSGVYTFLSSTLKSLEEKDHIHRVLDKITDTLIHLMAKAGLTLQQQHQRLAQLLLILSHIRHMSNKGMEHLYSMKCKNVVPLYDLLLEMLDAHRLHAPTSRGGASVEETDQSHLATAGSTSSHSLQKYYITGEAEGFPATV
Outline: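 Using VM7Luc4E2 cells seeded 24hr before treatment, antagonist ICI-182,780 (10.0nM final) was added, followed by compounds at 15 concentrations. Plates incubated 22hr; ONE-Glo luminescence quantified reporter activity.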

[4] = qHTS assay to identify small molecule agonists or antagonists of the thyroid stimulating hormone receptor (TSHR) signaling pathway - wild type cell line counter screen (AID 1259384; calls by dose curve)
Outline: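 Wild-type HEK293 cells were plated 18 h at 37 C/5% CO2, pin-dosed with compound plus Ro20-1724 medium, held 30 min at room temperature, then given cAMP-d2 and anti-cAMP-cryptate; fluorescence was read after 1 h. Fifteen concentrations, triplicate.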

[5] = target: Progesterone receptor (Homo sapiens) (UniProt P06401); test: qHTS assay to identify small molecule agonists of the progesterone receptor (PR) signaling pathway (AID 1346784; calls by dose curve; also: nearly all actives have a fitted effect of over 30% in size)
Chain of Progesterone receptor (Homo sapiens) (P06401 whole entry, looked up): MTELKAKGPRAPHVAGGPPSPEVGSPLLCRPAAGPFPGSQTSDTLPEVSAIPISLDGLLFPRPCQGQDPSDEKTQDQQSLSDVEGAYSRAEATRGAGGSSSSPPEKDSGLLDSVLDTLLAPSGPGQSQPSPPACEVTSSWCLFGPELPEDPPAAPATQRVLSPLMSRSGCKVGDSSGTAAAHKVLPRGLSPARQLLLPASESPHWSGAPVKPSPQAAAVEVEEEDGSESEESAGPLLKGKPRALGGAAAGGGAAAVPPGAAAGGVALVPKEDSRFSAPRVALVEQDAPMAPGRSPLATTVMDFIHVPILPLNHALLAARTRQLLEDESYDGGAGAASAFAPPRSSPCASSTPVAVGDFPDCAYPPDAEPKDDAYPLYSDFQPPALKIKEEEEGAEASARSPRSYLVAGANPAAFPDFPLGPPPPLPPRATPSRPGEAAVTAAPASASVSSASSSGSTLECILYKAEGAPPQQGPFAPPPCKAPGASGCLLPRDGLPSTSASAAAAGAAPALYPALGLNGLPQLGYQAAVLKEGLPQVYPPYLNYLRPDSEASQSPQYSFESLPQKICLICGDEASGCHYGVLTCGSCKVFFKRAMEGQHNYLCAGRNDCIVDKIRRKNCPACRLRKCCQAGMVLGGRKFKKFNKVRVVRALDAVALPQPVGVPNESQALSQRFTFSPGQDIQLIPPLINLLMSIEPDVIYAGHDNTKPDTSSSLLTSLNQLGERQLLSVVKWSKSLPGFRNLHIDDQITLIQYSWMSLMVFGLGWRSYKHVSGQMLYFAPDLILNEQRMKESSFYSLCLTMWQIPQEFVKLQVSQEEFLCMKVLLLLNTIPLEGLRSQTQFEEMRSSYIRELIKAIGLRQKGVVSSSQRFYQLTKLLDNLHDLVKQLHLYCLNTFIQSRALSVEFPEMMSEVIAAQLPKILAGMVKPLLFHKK
Outline: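 Beta-lactamase reporter read-out: after 16 hr compound treatment at 37C and a further 2 hr at room temperature with LiveBLAzer B/G FRET substrate, fluorescence was measured in PR-UAS-bla HEK 293T cells grown in 2% charcoal-stripped serum.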

[6] = qHTS assay to identify small molecule antagonists of the progesterone receptor (PR) signaling pathway - cell viability counter screen (AID 1346798); also: nearly all actives have a fitted effect of over 50% in size; also: potency is read from the fitted curve at half-maximal effect
Outline: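 HEK293T PR-UAS-bla, 2% charcoal-stripped FBS; 4 hr pre-plate; cpd + R5020, 16 h 37C; LiveBLAzer read first; then CellTiter-Glo 30 min RT, luminescence.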

[7] = qHTS assay to identify small molecule agonists of the progesterone receptor (PR) signaling pathway - cell viability counter screen (AID 1346799; calls by dose curve; also: nearly all actives have a fitted effect of over 45% in size)
Outline: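 Luminescence from CellTiter-Glo, added after the beta-lactamase FRET read in the same wells, gave cytotoxicity in PR-UAS-bla HEK293T cells treated with compounds for 16 hr at 37C.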

[8] = qHTS assay to identify small molecule antagonists of the TGF-beta/Smad signaling pathway - cell viability counter screen (AID 1346824); also: nearly all actives have a fitted effect of over 50% in size
Outline: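 SBE-bla HEK 293T cells were plated overnight at 37 C, then given compounds in DMSO plus TGF-beta1 (added as 0.25 ng/mL solution) for 5 hr. After the bla read, CellTiter-Glo was added to the same wells and luminescence read after 30 min at room temperature.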

[9] = qHTS assay to identify small molecule agonists of the TGF-beta/Smad signaling pathway (AID 1346859; active = well fitted activation curve with a large enough effect in the signal ratio in the repeat runs, not every such curve was filed as active; the % refers to the signal ratio; also: series mostly up to about 77 µM)
Outline: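 SBE-bla HEK 293T, 4,000 cells/well, plated o/n; cpd in DMSO, 5 hr, 37 C/5% CO2; B/G FRET substrate 2 hr RT; ex 405, em 460/530 nm.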

[10] = target: Thyrotropin-releasing hormone receptor (Homo sapiens) (UniProt P34981); test: qHTS assay to identify small molecule agonists of the thyrotropin-releasing hormone receptor (TRHR) signaling pathway (AID 1346891; calls by dose curve; also: series mostly up to about 58 µM)
Chain of Thyrotropin-releasing hormone receptor (Homo sapiens) (P34981 whole entry, looked up): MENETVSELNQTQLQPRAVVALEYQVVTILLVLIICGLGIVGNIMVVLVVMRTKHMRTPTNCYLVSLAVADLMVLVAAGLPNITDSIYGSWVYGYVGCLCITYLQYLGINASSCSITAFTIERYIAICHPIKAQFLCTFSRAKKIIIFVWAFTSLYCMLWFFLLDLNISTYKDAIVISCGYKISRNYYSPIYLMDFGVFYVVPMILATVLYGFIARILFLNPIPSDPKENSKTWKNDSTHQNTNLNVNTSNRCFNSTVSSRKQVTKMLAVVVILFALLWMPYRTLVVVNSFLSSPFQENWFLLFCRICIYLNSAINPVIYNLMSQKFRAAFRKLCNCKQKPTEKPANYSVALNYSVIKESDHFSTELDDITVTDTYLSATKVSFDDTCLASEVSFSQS
Outline: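 Intracellular calcium rise, read as fluorescence every second for 3 min, served as the agonist signal in dye-loaded HEK293 cells expressing TRHR; each compound ran at 15 concentrations in triplicate.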

[11] = Human pregnane X receptor (PXR) small molecule agonists, qHTS cell viability counter screen (AID 1346977); also: nearly all actives have a fitted effect of over 50% in size; also: potency is read from the fitted curve at half-maximal effect
Outline: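 PXR-Luc HepG2, 2,000 cells/well, 5% charcoal-stripped FBS; 5hr settle; cpd 24hr, 37C/5% CO2; CellTiter-Fluor at 23hr, read 1hr later (fluorescence).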

[12] = Caspase-3/7 induction in HepG2 cells by small molecules, qHTS assay (AID 1346978); also: nearly all actives have a fitted effect of over 15% in size
Outline: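 Wild-type HepG2 cells (2,000/well) were settled 5 h at 37 C, 5% CO2, then exposed to compounds in DMSO for 17 h. Caspase-3/7 activity was read by luminescence 30 min after adding Caspase-Glo 3/7 reagent at room temperature.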

[13] = Caspase-3/7 induction in CHO-K1 cells by small molecules, qHTS assay (AID 1346980); also: nearly all actives have a fitted effect of over 15% in size
Outline: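 Wild-type cells were seeded at 1,500 per well and settled 5 hr at 37 C, 5% CO2, then exposed to DMSO-dissolved compounds for 17 hr. Caspase-Glo 3/7 reagent was added, and luminescence was read after 30min at room temperature.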

[14] = target: Thyrotropin receptor (Homo sapiens) (UniProt P16473); test: qHTS assay to identify small molecule antagonists of the thyroid stimulating hormone receptor (TSHR) signaling pathway (AID 1259385; calls by dose curve; also: nearly all actives have a fitted effect of over 20% in size; also: potency is read from the fitted curve at half-maximal effect)
Chain of Thyrotropin receptor (Homo sapiens) (P16473 whole entry, looked up): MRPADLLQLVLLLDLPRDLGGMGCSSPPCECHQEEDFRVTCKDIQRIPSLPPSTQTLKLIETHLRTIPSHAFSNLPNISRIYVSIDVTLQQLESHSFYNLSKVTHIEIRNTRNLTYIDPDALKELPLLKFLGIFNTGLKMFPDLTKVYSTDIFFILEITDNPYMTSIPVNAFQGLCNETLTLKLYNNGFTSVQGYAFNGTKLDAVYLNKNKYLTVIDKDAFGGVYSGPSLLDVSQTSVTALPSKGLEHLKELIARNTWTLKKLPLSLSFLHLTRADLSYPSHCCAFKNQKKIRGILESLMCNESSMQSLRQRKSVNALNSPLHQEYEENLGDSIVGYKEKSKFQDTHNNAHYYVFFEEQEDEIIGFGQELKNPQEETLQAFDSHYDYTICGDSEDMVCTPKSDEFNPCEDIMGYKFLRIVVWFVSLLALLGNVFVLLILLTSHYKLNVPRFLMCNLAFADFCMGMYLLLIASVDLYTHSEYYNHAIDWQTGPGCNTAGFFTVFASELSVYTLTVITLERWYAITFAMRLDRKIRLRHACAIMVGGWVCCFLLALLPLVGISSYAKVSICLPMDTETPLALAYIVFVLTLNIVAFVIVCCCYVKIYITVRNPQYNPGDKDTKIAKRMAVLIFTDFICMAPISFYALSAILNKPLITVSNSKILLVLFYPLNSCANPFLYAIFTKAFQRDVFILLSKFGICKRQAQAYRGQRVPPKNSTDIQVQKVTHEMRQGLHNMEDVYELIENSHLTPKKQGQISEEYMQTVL
Outline: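 TSHR-HEK293 cells were plated and held 18 h at 37C/5% CO2, then given compound plus Ro20-1724 and stimulated with TSH at 1.5 ng/mL final. After 30 min at room temperature, cAMP was detected with cAMP-d2/anti-cAMP-cryptate (1 h) by fluorescence.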

[15] = qHTS assay to identify small molecule agonists of the estrogen receptor alpha (ER-alpha) signaling pathway in the presence of an antagonist - cell viability counter screen (AID 1259386);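 also: series mostly up to about 92 µM; cells exposed to compounds for 22 h at 37 °C before the viability read; nearly all actives have a fitted effect of over 30% in size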
Outline: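 ICI-182,780 at 10.0nM final accompanies the compound titration (15 concentrations, 22hr, 37C) on VM7Luc4E2 cells. The CellTiter-Fluor fluorescence readout runs in the same wells as the luciferase assay.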

[16] = qHTS assay to identify small molecule agonists of the TGF-beta/Smad signaling pathway - cell viability counter screen (AID 1346829); also: top concentration of the series differs between compounds; nearly all actives have a fitted effect of over 45% in size
Outline: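 Same-well cytotoxicity: CellTiter-Glo added after the 2 hr room-temperature beta-lactamase substrate step, luminescence measured 30 min later; cells had 5 hr of compound at 37 C.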

[17] = Caspase-3/7 induction in CHO-K1 cells by small molecules, qHTS cell viability counter screen (AID 1346979); also: nearly all actives have a fitted effect of over 35% in size; also: potency is read from the fitted curve at half-maximal effect
Outline: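 Cells (CHO-K1, wild type) are plated at 1,500 per well and incubated 5hr. Test compounds in DMSO are then pinned in, followed by 16hr at 37C and 5% CO2. Viability is read by CellTiter-Fluor fluorescence after 1hr.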

[18] = target: Thyrotropin-releasing hormone receptor (Homo sapiens) (UniProt P34981); test: qHTS assay to identify small molecule antagonists of the thyrotropin-releasing hormone receptor (TRHR) signaling pathway (AID 1346877; active = well fitted inhibition curve with a large enough effect in the repeat runs, not every such curve was filed as active; also: series mostly up to about 51 µM)
Outline: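 Screening used HEK293 cells engineered with TRHR, with a brief 5 min room-temperature compound exposure preceding addition of TRH to 1 nM. The read-out was kinetic calcium-dye fluorescence, concentration-response from 15 doses in triplicate.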

[19] = target: Progesterone receptor (Homo sapiens) (UniProt P06401); test: qHTS assay to identify small molecule antagonists of the progesterone receptor (PR) signaling pathway (AID 1346795; active = well fitted inhibition curve with a large enough effect in the signal ratio in the repeat runs, not every such curve was filed as active; the % refers to the signal ratio; also: potency is read from the fitted curve at half-maximal effect)
Outline: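 Read-out is fluorescence from the LiveBLAzer B/G FRET substrate, cleaved by a UAS-controlled beta-lactamase in PR-UAS-bla HEK293T cells after 16 hr exposure to compound plus 1 nM promegestone (final), followed by 2 hr at room temperature.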

Measured: Potency

CCN(CC)c1ccc(C=O)cc1
active: [1] 34.4 µM
not listed: [14] | [15] | [16] | [17] | [18] | [19]
inactive: all other assays above

c1ccc2occc2c1
not listed: [1] | [2] | [3] | [6] | [7] | [17] | [18] | [19]
inactive: all other assays above

O=c1[nH]cccc1O
inactive: [3] | [15] | [5] | [8] | [9] | [11] | [12] | [17] | [13]

O=C(N[C@H](CO)[C@H](O)c1ccc([N+](=O)[O-])cc1)C(Cl)Cl
not listed: [1] | [6] | [7] | [10] | [16] | [17] | [18] | [19]
inactive: all other assays above

C1=CCCC1
not listed: [5] | [15] | [17] | [19]
inactive: all other assays above

c1ccc(C[P+](c2ccccc2)(c2ccccc2)c2ccccc2)cc1
active: [11] 24.3 µM | [17] 61.1 µM
not listed: [1] | [7] | [8] | [9] | [14] | [15]
inactive: all other assays above

CN(C/C=C/c1ccccc1)Cc1cccc2ccccc12
not listed: [1] | [2] | [14] | [15] | [16] | [17] | [18] | [19]
inactive: all other assays above

O=S(=O)(c1ccc(OCc2ccccc2)cc1)c1ccccc1O
active: [11] 61.1 µM
inactive: [1] | [3] | [4] | [8] | [9] | [12] | [13]

COc1cccc(-c2ccc(/C=C\CN3CCCCCC3)cc2Cl)c1
active: [11] 48.3 µM
not listed: [1] | [2] | [12] | [13] | [14] | [17] | [19]
inactive: all other assays above

CC(Cc1ccc(O)c(O)c1)C(C)Cc1ccc(O)c(O)c1 (stereo not given)
active: [19] 61.1 µM | [17] 54.5 µM
not listed: [1] | [2] | [10] | [18]
inactive: all other assays above

CC(C)=NNC(N)=S
active: [6] 21.7 µM
inactive: [3] | [15] | [8] | [16] | [9] | [18] | [10] | [11] | [12] | [13]

C=Cc1ccc(O)c(OC)c1
not listed: [1] | [2] | [3] | [6] | [16] | [19]
inactive: all other assays above

C=CCc1cc(S(=O)(=O)c2ccc(O)c(CC=C)c2)ccc1O
active: [19] 27.3 µM
inactive: [1] | [4] | [14] | [15] | [5] | [8] | [16] | [9] | [12] | [13]

CC(C)(C)C1=CC(=O)C(C(C)(C)C)=CC1=O
not listed: [3] | [17] | [19]
inactive: all other assays above

c1ccc(-c2nc3ccccc3[nH]2)cc1
not listed: [1] | [2] | [11] | [16] | [17] | [19]
inactive: all other assays above

CCCCCCCC1CCC(=O)O1 (stereo not given)
inactive: [6]

CC(=O)N(C)C
inactive: [6]

CC(C)c1ccc2sc3ccccc3c(=O)c2c1
active: [14] 54.5 µM
not listed: [1] | [3] | [9] | [10] | [16] | [18] | [19]
inactive: all other assays above

CC(C)(C)c1ccc(OC2CCCCC2O)cc1 (stereo not given)
active: [17] 61.1 µM
not listed: [2] | [10] | [12] | [15] | [19]
inactive: all other assays above
